Data published in PubChem BioAssay (EPA / NIEHS).
Values joined by “and” are separate entries in the source; they are usually repeats but may differ in a detail not shown here. Equal entries are not always repeated. Records with an inconclusive call do not appear. Active and inactive are the calls of the source. The calls were made as follows, unless noted: active = hit-call score of the fitted dose curve at least 0.9, where 1 is the maximum; inactive = score below 0.9.

Key:
[1] = CCTE_Harrill_HTTr_Viability_MCF7: CCTE's 6-hour Cell Viability Assessment for the High-Throughput Transcriptomics (HTTr) Platform, in MCF-7 cells cultured in DMEM + 10% fetal bovine serum, Harrill Lab (AID 2284010)
Method in brief: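 Viability measured through PI dye exclusion by high-content imaging at 6 h post-dosing.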

[2] = CCTE_Harrill_HTTr_Apoptosis_MCF7: CCTE's 6-hour Apoptosis Assessment for the High-Throughput Transcriptomics (HTTr) Platform, in MCF-7 cells cultured in DMEM + 10% fetal bovine serum, Harrill Lab (AID 2284011)
Method in brief: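 Read-out: CellEvent Caspase 3/7 Green signal by high content imaging, gain-of-signal indicating apoptosis. MCF-7 cells, DMEM + 10% FBS, eight-point dilution series, 6 h exposure. Curves fitted bidirectionally relative to DMSO negative control.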

[3] = CCTE_Shafer_MEA_acute_burst_number: CCTE's Neural Acute Assay for Single-Electrode Bursts, Shafer Lab (AID 2284013)
Method in brief: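 Primary rat cortical neurons on 16-electrode MEA wells, treated on DIV 13 or 15 with compound at 0.03-40 uM. Single-electrode burst count from 40-min recordings at 37 C before and after exposure; percent change from baseline per well, DMSO negative control.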

[4] = CCTE_Shafer_MEA_acute_burst_duration_mean: CCTE's Neural Acute Assay for Mean Burst Duration, Shafer Lab (AID 2284014);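 also: hits are decreases in mean burst duration relative to DMSO controls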
Method in brief: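 Rat primary cortical neurons on 48-well MEA, treated at DIV 13 or 15 with 0.03-40 uM in at least 3 wells. Value is percent change in mean burst duration, comparing 40 min recordings at 37 C before and during exposure.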

[5] = CCTE_Shafer_MEA_acute_per_burst_spike_number_mean: CCTE's Neural Acute Assay for Average Number of Spikes Per Burst, Shafer Lab (AID 2284015);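 also: hits are decreases in mean spikes per burst versus baseline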
Method in brief: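 Rat primary cortical neurons on 48-well MEAs (DIV 13 or 15) were treated with 0.03-40 uM compound at 37 C. Mean spikes per burst over 40 min were recorded before and after exposure and expressed as percent change from baseline, relative to DMSO.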

[6] = CCTE_Shafer_MEA_acute_interburst_interval_mean: CCTE's Neural Acute Assay for Mean Interburst Interval, Shafer Lab (AID 2284016);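 also: percent change of mean interburst interval versus each well's own pre-dose baseline; curves fitted for decrease in interburst interval relative to DMSO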
Method in brief: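 Rat primary cortical neurons on 48-well MEAs at DIV 13 or 15 were exposed acutely to 0.03-40 uM. Spikes detected at 8x rms noise, 37 C. Mean interburst interval from 40 min recordings expressed as percent change from 40 min pre-treatment baseline.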

[7] = CCTE_Shafer_MEA_acute_burst_percentage_mean: CCTE's Neural Acute Assay for Percentage of Spikes in a Burst, Shafer Lab (AID 2284017);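 as to AC50: curve fitted for loss of signal so potency reflects decreased burst percentage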
Method in brief: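 Primary rat cortical neurons on 48-well MEA plates, treated on DIV 13 or 15 at 0.03-40 uM. Spikes detected at 8x rms noise at 37C; percent change from 40-min baseline to 40-min post-dose recording, fitted versus DMSO.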

[8] = CCTE_Shafer_MEA_acute_burst_percentage_std: CCTE's Neural Acute Assay for Standard Deviation of Burst Percentage, Shafer Lab (AID 2284018);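 also: fitted in the negative direction so actives lower burst percentage SD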
Method in brief: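 Rat primary cortical neurons on 48-well MEAs, DIV 13 or 15, 37 C. 40-min baseline then 40-min recording with compound (0.03-40 uM); well-level SD of per-electrode burst spike percentage, expressed as percent change from baseline.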

[9] = CCTE_Shafer_MEA_acute_per_network_burst_spike_number_mean: CCTE's Neural Acute Assay for Average Number of Spikes in a Network Burst, Shafer Lab (AID 2284019);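 as to AC50: curve fitted for loss of signal so actives reduce spikes per network burst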
Method in brief: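 Rat primary cortical neurons on 48-well MEA at DIV 13 or 15, 37 C; compounds 0.03-40 uM, at least three wells each. 40-min baseline then 40-min exposure recording; percent change in mean spikes per network burst.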

[10] = CCTE_Shafer_MEA_acute_per_network_burst_spike_number_std: CCTE's Neural Acute Assay for Standard Deviation of Number of Spikes in a Network Burst, Shafer Lab (AID 2284020);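 also: fitted for decrease in spike-number SD versus DMSO so actives lower it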
Method in brief: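 Rat primary cortical neurons on 48-well MEA (16 electrodes/well), treated DIV 13 or 15 at 0.03-40 uM, ≥3 wells per compound. 40 min recordings at 37 C before and after dosing; value is percent change in network-burst spike-number SD, negative direction vs DMSO.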

[11] = CCTE_Shafer_MEA_acute_per_network_burst_electrodes_number_mean: CCTE's Neural Acute Assay for Mean Number of Electrodes in a Network Burst, Shafer Lab (AID 2284021);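 also: curves fitted for decreases only so hits reduce electrodes per burst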
Method in brief: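 Readout: % change in mean electrodes active per network burst, post- vs pre-treatment, each well. Spikes detected at 8x rms noise after 300-5000 Hz band-pass; rat cortical cultures, DIV 13/15, compounds 0.03-40 uM, DMSO baseline.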

[12] = CCTE_Shafer_MEA_acute_cross_correlation_area: CCTE's Neural Acute Assay for Area of Cross Correlation, Shafer Lab (AID 2284024);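 also: area under pooled inter-electrode spike cross-correlation near zero lag as percent change from own baseline; curves fitted for loss of cross-correlation area so actives lower synchrony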
Method in brief: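 Rat cortical cultures, DIV 13/15, MEA; spikes detected at 8x rms noise (300-5000 Hz band-pass). Compound 0.03-40 uM, ≥3 wells each. Readout: % change in pooled inter-electrode cross-correlation area vs own baseline; DMSO negative control.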

[13] = CCTE_Shafer_MEA_acute_cross_correlation_HWHM: CCTE's Neural Acute Assay for Cross Correlation at Half Width at Half Maximum, Shafer Lab (AID 2284026);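 also: percent change per well from pre-dose baseline in spike cross-correlogram half width; hits are a decrease in cross-correlogram half width relative to DMSO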
Method in brief: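 Read-out: half width at half maximum of action-potential cross-correlogram, percent change versus pre-treatment baseline, fitted in loss direction against DMSO. Rat cortical cultures, DIV 13 or 15, dosed 0.03-40 uM, 40-min recordings at 37 C.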

[14] = CCTE_Shafer_MEA_acute_synchrony_index: CCTE's Neural Acute Assay for Synchrony, Shafer Lab (AID 2284027);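 also: network synchrony index of spontaneous spiking in primary rat cortical neurons on MEAs; fitted for loss of signal so actives lower synchrony relative to DMSO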
Method in brief: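 Spontaneous firing of mature rat cortical networks is captured extracellularly on microelectrode arrays at 37 C, with wells needing ≥10 active electrodes. Each compound (0.03-40 uM) is judged by the change in synchrony index from baseline over 40 min.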

[15] = CCTE_Shafer_MEA_dev_firing_rate_mean: CCTE's Neural Network Formation Assay for Mean Firing Rate, Shafer Lab (AID 2284031);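 also: AUC of well mean spike rate recorded on DIV 5 7 9 and 12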;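 as to AC50: curve fitted for loss of firing so AC50 reflects decreased mean firing rate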
Method in brief: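 Developing rat cortical networks on MEA plates undergo 12-day compound exposure. Firing frequency, averaged across active electrodes, is integrated as area under the curve over four recording days, referenced to DMSO.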

[16] = biological target: Estrogen receptor (Homo sapiens) (UniProt P03372); experiment: CCTE_Deisenroth_AIME_384WELL_LUC_Active: CCTE's 384-well Estrogen Receptor Transactivation Assay with AIME metabolic competence (ERTA luciferase; metabolism positive), Deisenroth Lab (AID 2284030; active = hit-call score of the fitted dose curve at least 0.9, where 1 is the maximum)
Method in brief: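 Readout: bioluminescent luciferase induction in VM7Luc4E2 cells 24 hour after receiving medium from a 2 h rat hepatic S9 (induced, alginate microsphere) metabolism step. Concentrations 0.002 - 200 uM; activity scaled to 17beta-estradiol positive control.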

Measured: AC50

Estrogen receptor (Homo sapiens), sequence (P03372 whole entry, looked up): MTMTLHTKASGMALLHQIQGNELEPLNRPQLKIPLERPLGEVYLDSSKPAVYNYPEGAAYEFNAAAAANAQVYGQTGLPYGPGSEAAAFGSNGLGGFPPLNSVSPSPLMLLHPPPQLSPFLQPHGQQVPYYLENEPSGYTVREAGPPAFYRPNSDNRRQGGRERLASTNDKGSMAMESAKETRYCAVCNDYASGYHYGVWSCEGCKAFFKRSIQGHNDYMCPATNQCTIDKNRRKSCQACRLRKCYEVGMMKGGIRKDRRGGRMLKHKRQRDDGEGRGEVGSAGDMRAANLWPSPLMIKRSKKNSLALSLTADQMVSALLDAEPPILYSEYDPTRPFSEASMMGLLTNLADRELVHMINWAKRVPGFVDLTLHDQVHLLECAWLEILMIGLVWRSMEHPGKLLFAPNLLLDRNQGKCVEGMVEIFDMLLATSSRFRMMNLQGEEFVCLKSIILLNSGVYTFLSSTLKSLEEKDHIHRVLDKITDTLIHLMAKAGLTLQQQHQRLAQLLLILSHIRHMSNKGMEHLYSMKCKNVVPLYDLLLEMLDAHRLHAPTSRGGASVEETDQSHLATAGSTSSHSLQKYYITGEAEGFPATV

N#CN=C1SCCN1Cc1ccc(Cl)nc1
inactive: [1] | [2] | [3] | [4] | [5] | [6] | [7] | [8] | [9] | [10] | [11] | [12] | [13] | [14] | [15]

Clc1cccc(C(Cl)(Cl)Cl)n1
inactive: [1] | [2] | [16]

CCN(CC)c1nc(C)cc(OP(=S)(OC)OC)n1
inactive: [1] | [2] | [15]

Cc1c(COC(=O)[C@@H]2[C@H](/C=C(\Cl)C(F)(F)F)C2(C)C)cccc1-c1ccccc1
inactive: [1] | [2] | [3] | [5] | [6] | [8] | [9] | [11] | [12]
active: [4] 1470 nM | [7] 756 nM | [10] 931 nM | [13] 2290 nM | [14] 786 nM | [15] 847 nM and 2.07 µM

CC1(C)CON(Cc2ccccc2Cl)C1=O
inactive: [1] | [2] | [16]

O=c1n(Cl)c(=O)n(Cl)c(=O)n1Cl
inactive: [1] | [2] | [16]

COCc1cnc(C2=NC(C)(C(C)C)C(=O)N2)c(C(=O)O)c1 (stereo not drawn)
inactive: [1] | [2] | [16]

CCCN(CC)CC1COC2(CCC(C(C)(C)C)CC2)O1 (stereo not drawn)
inactive: [1] | [2] | [3] | [4] | [5] | [6] | [7] | [8] | [9] | [10] | [11] | [12] | [13] | [14]
active: [15] 66 nM

CC1(C)C(C(=O)OC(C#N)c2cccc(Oc3ccccc3)c2)C1(C)C (stereo not drawn)
active: [5] 440 nM | [6] 309 nM | [7] 1280 nM | [9] 74.9 nM | [11] 120 nM | [12] 645 nM | [13] 28600 nM | [14] 1030 nM
inactive: [1] | [2] | [3] | [4] | [8] | [10] | [15]

COC(=O)NS(=O)(=O)c1ccc(N)cc1
inactive: [1] | [2] | [16]

CN/C(=N\[N+](=O)[O-])NCc1cnc(Cl)s1
inactive: [1] | [2] | [3] | [4] | [5] | [6] | [7] | [8] | [9] | [10] | [11] | [13] | [14] | [15]
active: [12] 160 nM

CC(C)Nc1nc(Cl)nc(NC(C)C)n1
inactive: [1] | [2] | [16]

O=C1C2CC=CCC2C(=O)N1SC(Cl)(Cl)Cl (stereo not drawn)
inactive: [1] | [2] | [15]

CN=C=S
inactive: [1] | [2] | [16]

N#Cc1c(Cl)cccc1Cl
inactive: [1] | [2] | [16]

CS(=O)(=O)c1cc(C(F)(F)F)ccc1C(=O)c1cnoc1C1CC1
inactive: [1] | [2] | [16] | [15]

COC(=O)N(C(=O)N1CO[C@@]2(C(=O)OC)Cc3cc(Cl)ccc3C2=N1)c1ccc(OC(F)(F)F)cc1
active: [6] 15000 nM | [7] 28900 nM | [13] 24300 nM | [14] 26600 nM
inactive: [1] | [2] | [3] | [4] | [5] | [8] | [9] | [10] | [11] | [12] | [15]

CNC(=O)N(C)c1nnc(C(C)(C)C)s1
inactive: [1] | [2] | [16]

CCSC(=O)N1CCCCCC1
inactive: [1] | [2] | [16] | [15]

COC(=O)NC(=S)Nc1ccccc1NC(=S)NC(=O)OC
inactive: [1] | [2] | [16]

Nc1c(Cl)c(Cl)nc(C(=O)O)c1Cl
active: [16] 41700 nM
inactive: [1] | [2]

COP(=O)(OC)O/C(C)=C/C(=O)N(C)C
inactive: [1] | [2] | [15]

CCC(C)n1c(=O)[nH]c(C)c(Br)c1=O (stereo not drawn)
inactive: [1] | [2] | [16]
